The supplement of paper PMC8728848
The entries come from a sample that favours the strongest signals as a whole.

Tests used:
Assay in all cases: glycan array binding signal (z-score within array); higher = stronger binding
Details in all cases: glycan notation: IUPAC condensed, linker removed
[1] = target: Fuc(a1-2)Gal(b1-3)GalNAc(a1-3)[Fuc(a1-2)]Gal(b1-4)GlcNAc
Summary of the method: (§1)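 The binding signal is a Z-score computed within each array and averaged over linkers. Arrays of the same protein sequence at different concentrations or buffers were also averaged together. Data originate from 3228 arrays in the Consortium for Functional Glycomics database, kept only where the protein sequence was available.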

[2] = target: Fuc(a1-2)Gal(b1-3)GlcNAc(b1-3)[Neu5Ac(a2-6)Gal(b1-4)GlcNAc(b1-6)]Gal(b1-4)Glc
Summary of the method: as §1

[3] = target: Fuc(a1-2)[Gal(a1-3)]Gal(b1-3)GlcNAc
Summary of the method: as §1

[4] = target: Fuc(a1-2)[Gal(a1-3)]Gal(b1-3)GlcNAc(b1-3)GalNAc
Summary of the method: as §1

[5] = target: Fuc(a1-2)[Gal(a1-3)]Gal(b1-4)GlcNAc(b1-3)[Fuc(a1-2)[Gal(a1-3)]Gal(b1-4)GlcNAc(b1-6)]GalNAc
Summary of the method: as §1

[6] = target: Fuc(a1-2)[GalNAc(a1-3)]Gal(b1-3)GlcNAc
Summary of the method: as §1

[7] = target: Fuc(a1-2)[GalNAc(b1-3)]Gal
Summary of the method: as §1

[8] = target: Fuc(a1-3)[Gal(b1-4)]Glc6S
Summary of the method: as §1

[9] = target: Gal(a1-3)Gal
Summary of the method: as §1

[10] = target: Gal(a1-4)Gal(b1-4)GlcNAc(b1-2)Man(a1-3)[Gal(a1-4)Gal(b1-4)GlcNAc(b1-2)Man(a1-6)]Man(b1-4)GlcNAc(b1-4)GlcNAc
Summary of the method: as §1

[11] = target: Gal(b1-2)Gal
Summary of the method: as §1

[12] = target: Gal(b1-3)GalNAc(b1-3)Gal(a1-4)Gal(b1-4)Glc
Summary of the method: as §1

[13] = target: Gal(b1-3)GalNAc(b1-4)[Neu5Ac(a2-3)]Gal(b1-4)Glc
Summary of the method: as §1

[14] = target: Gal(b1-3)GlcNAc(b1-6)Gal(b1-4)GlcNAc
Summary of the method: as §1

[15] = target: Gal(b1-3)[Fuc(a1-4)]GlcNAc(b1-3)Gal(b1-4)[Fuc(a1-3)]GlcNAc
Summary of the method: as §1

[16] = target: Gal(b1-4)GlcNAc(b1-2)Man(a1-3)[Gal(b1-4)GlcNAc(b1-2)Man(a1-6)]Man(b1-4)GlcNAc(b1-4)[Fuc(a1-6)]GlcNAc
Summary of the method: as §1

[17] = target: Gal(b1-4)GlcNAc(b1-2)[Gal(b1-4)GlcNAc(b1-4)]Man(a1-3)[GlcNAc(b1-4)][Gal(b1-4)GlcNAc(b1-2)Man(a1-6)]Man(b1-4)GlcNAc(b1-4)GlcNAc
Summary of the method: as §1

[18] = target: Gal(b1-4)GlcNAc(b1-3)Gal(b1-4)GlcNAc(b1-3)Gal(b1-4)GlcNAc(b1-2)Man(a1-3)[Gal(b1-4)GlcNAc(b1-3)Gal(b1-4)GlcNAc(b1-3)Gal(b1-4)GlcNAc(b1-2)Man(a1-6)]Man(b1-4)GlcNAc(b1-4)[Fuc(a1-6)]GlcNAc
Summary of the method: as §1

[19] = target: Gal(b1-4)GlcNAc(b1-6)[Gal(b1-4)GlcNAc(b1-3)]GalNAc
Summary of the method: as §1

[20] = target: Gal3S(b1-3)GalNAc
Summary of the method: as §1

[21] = target: Gal4S6S(b1-4)GlcNAc
Summary of the method: as §1

[22] = target: GlcNAc(a1-4)Gal(b1-4)GlcNAc(b1-3)Gal(b1-4)GlcNAc
Summary of the method: as §1

[23] = target: GlcNAc(b1-3)Gal(b1-4)GlcNAc(b1-2)[GlcNAc(b1-3)Gal(b1-4)GlcNAc(b1-6)]Man(a1-6)[GlcNAc(b1-3)Gal(b1-4)GlcNAc(b1-2)Man(a1-3)]Man(b1-4)GlcNAc(b1-4)GlcNAc
Summary of the method: as §1

[24] = target: GlcNAc(b1-3)Gal(b1-4)GlcNAc(b1-3)Gal(b1-4)GlcNAc(b1-2)Man(a1-3)[GlcNAc(b1-3)Gal(b1-4)GlcNAc(b1-3)Gal(b1-4)GlcNAc(b1-2)Man(a1-6)]Man(b1-4)GlcNAc(b1-4)GlcNAc
Summary of the method: as §1

[25] = target: GlcNAc(b1-3)Gal(b1-4)GlcNAc(b1-3)Gal(b1-4)GlcNAc(b1-2)Man(a1-3)[GlcNAc(b1-3)Gal(b1-4)GlcNAc(b1-3)Gal(b1-4)GlcNAc(b1-2)Man(a1-6)]Man(b1-4)GlcNAc(b1-4)[Fuc(a1-6)]GlcNAc
Summary of the method: as §1

[26] = target: GlcNAc(b1-3)Gal(b1-4)GlcNAc(b1-3)Gal(b1-4)GlcNAc(b1-2)[GlcNAc(b1-3)Gal(b1-4)GlcNAc(b1-3)Gal(b1-4)GlcNAc(b1-6)]Man(a1-6)[GlcNAc(b1-3)Gal(b1-4)GlcNAc(b1-3)Gal(b1-4)GlcNAc(b1-2)Man(a1-3)]Man(b1-4)GlcNAc(b1-4)[Fuc(a1-6)]GlcNAc
Summary of the method: as §1

[27] = target: GlcNAc(b1-3)Gal(b1-4)GlcNAc(b1-3)Gal(b1-4)GlcNAc(b1-3)Gal(b1-4)GlcNAc(b1-2)Man(a1-3)[GlcNAc(b1-3)Gal(b1-4)GlcNAc(b1-3)Gal(b1-4)GlcNAc(b1-3)Gal(b1-4)GlcNAc(b1-2)Man(a1-6)]Man(b1-4)GlcNAc(b1-4)GlcNAc
Summary of the method: as §1

[28] = target: GlcNAc(b1-3)Gal(b1-4)GlcNAc(b1-3)Gal(b1-4)GlcNAc(b1-3)Gal(b1-4)GlcNAc(b1-2)Man(a1-3)[GlcNAc(b1-3)Gal(b1-4)GlcNAc(b1-3)Gal(b1-4)GlcNAc(b1-3)Gal(b1-4)GlcNAc(b1-2)Man(a1-6)]Man(b1-4)GlcNAc(b1-4)[Fuc(a1-6)]GlcNAc
Summary of the method: as §1

[29] = target: GlcNAc(b1-3)Gal(b1-4)GlcNAc(b1-3)Gal(b1-4)GlcNAc(b1-3)Gal(b1-4)GlcNAc(b1-2)[GlcNAc(b1-3)Gal(b1-4)GlcNAc(b1-3)Gal(b1-4)GlcNAc(b1-3)Gal(b1-4)GlcNAc(b1-6)]Man(a1-6)[GlcNAc(b1-3)Gal(b1-4)GlcNAc(b1-3)Gal(b1-4)GlcNAc(b1-3)Gal(b1-4)GlcNAc(b1-2)Man(a1-3)]Man(b1-4)GlcNAc(b1-4)[Fuc(a1-6)]GlcNAc
Summary of the method: as §1

[30] = target: GlcNAc(b1-3)Gal(b1-4)GlcNAc(b1-3)Gal(b1-4)GlcNAc(b1-3)Gal(b1-4)GlcNAc(b1-3)Gal(b1-4)GlcNAc(b1-2)Man(a1-3)[GlcNAc(b1-3)Gal(b1-4)GlcNAc(b1-3)Gal(b1-4)GlcNAc(b1-3)Gal(b1-4)GlcNAc(b1-3)Gal(b1-4)GlcNAc(b1-2)Man(a1-6)]Man(b1-4)GlcNAc(b1-4)GlcNAc
Summary of the method: as §1

B1: Di AAL2 (Agrocybe aegerita) (protein)
chain: MTSNVITQDLPIPVASRGFADIVGFGLDGVVIGRNAVNLQPFLAVKNFAQNAGGWLTTKHVRLIADTTGTGKGDIVGFGNAGVYVSVNNGKNTFADPPKMVIANFGYDAGGWRVEKHLRYLADIRKIGRADIIGFGEKGVLVSRNNGGLNFGPATLVLKDFGYDAGGWRLDRHLRFLADVTGNGHLDIVGFGDKHVFISRNNGDGTFAPAKSVIDNFCIDAGGWKIGDHPRFVADLTGDGTADIIGCGKAGCWVALNNGGGVFGQVKLVINDFGTDKGWQAAKHPRFIADLTGNGRGDVVGFGNAGVYVALNNGDGTFQSAKLVLKDFGVQQGWTVSKHRRFVVDLTGDGCADIIGFGEKETLVSYNDGKGNFGPVKALTNDFSFSGGKWAPETTVCWMANLDSSRHPAPAPMTSNVITQDLPIPVASRGFADIVGFGLDGVVIGRNAVNLQPFLAVKNFAQNAGGWLTTKHVRLIADTTGTGKGDIVGFGNAGVYVSVNNGKNTFADPPKMVIANFGYDAGGWRVEKHLRYLADIRKIGRADIIGFGEKGVLVSRNNGGLNFGPATLVLKDFGYDAGGWRLDRHLRFLADVTGNGHLDIVGFGDKHVFISRNNGDGTFAPAKSVIDNFCIDAGGWKIGDHPRFVADLTGDGTADIIGCGKAGCWVALNNGGGVFGQVKLVINDFGTDKGWQAAKHPRFIADLTGNGRGDVVGFGNAGVYVALNNGDGTFQSAKLVLKDFGVQQGWTVSKHRRFVVDLTGDGCADIIGFGEKETLVSYNDGKGNFGPVKALTNDFSFSGGKWAPETTVCWMANLDSSRH
glycan array binding signal (z-score) [1]: -0.31 | glycan array binding signal (z-score) [2]: -0.337 | glycan array binding signal (z-score) [3]: -0.338 | glycan array binding signal (z-score) [4]: -0.312 | glycan array binding signal (z-score) [5]: -0.292 | glycan array binding signal (z-score) [6]: -0.172 | glycan array binding signal (z-score) [7]: -0.337 | glycan array binding signal (z-score) [8]: -0.322 | glycan array binding signal (z-score) [9]: -0.332 | glycan array binding signal (z-score) [10]: 5.32 | glycan array binding signal (z-score) [11]: -0.333 | glycan array binding signal (z-score) [12]: -0.331 | glycan array binding signal (z-score) [13]: -0.314 | glycan array binding signal (z-score) [14]: -0.333 | glycan array binding signal (z-score) [15]: -0.331 | glycan array binding signal (z-score) [16]: -0.343 | glycan array binding signal (z-score) [17]: -0.313 | glycan array binding signal (z-score) [18]: -0.209 | glycan array binding signal (z-score) [19]: -0.313 | glycan array binding signal (z-score) [20]: -0.334 | glycan array binding signal (z-score) [21]: -0.338 | glycan array binding signal (z-score) [22]: 2.68 | glycan array binding signal (z-score) [23]: 5.83 | glycan array binding signal (z-score) [24]: 3.47 | glycan array binding signal (z-score) [25]: 3.72 | glycan array binding signal (z-score) [26]: 5.12 | glycan array binding signal (z-score) [27]: 5.42 | glycan array binding signal (z-score) [28]: 4.23 | glycan array binding signal (z-score) [29]: 5.39 | glycan array binding signal (z-score) [30]: 5.42
